Measurements as given in ChEMBL document CHEMBL3988442, “University of Dundee, Small-Polar-MMV Screening Library” (2021).
The campaign covered roughly 48,000 compounds. About 13,000 (27%) showed an effect of 50% or more. This is one part of the list.

What follows are compounds tested on Wolbachia pipientis (assay: Anti-Wolbachia Cell-Based Screen). Conditions: 5 µM.
Type: functional
Parameters: scale not given: in the data most compounds retested in dose-response had high values

Compound	Percent Effect
Cc1ccc(N2CC3(COCCN(Cc4nccs4)C3)OCC2=O)s1.O=C(O)C(F)(F)F (stereo unspecified)	-2.22%
CCC(Nc1nccc(C2CCCC2)n1)c1ccncc1 (stereo unspecified)	-45.04%
COc1cc(C)c(C(C)NC(=O)Nc2nnc(C)s2)cc1OC (stereo unspecified)	-2.297%
O=C(Cn1c(=O)n(Cc2ccco2)c2ncccc21)NC1CCCC1	120%
O=C(NC1CCCC1)c1cc2c(s1)CCN2C(=O)c1ccccc1	94.77%
O=C(c1cc(-c2cccs2)nc2ccccc12)N1CCN(CCO)CC1	26.12%
CNc1cc(C2CCCN2C(=O)c2ccc(=O)[nH]n2)ccn1.O=CO (stereo unspecified)	167.7%
O=C(NCc1ccccn1)[C@H]1COC[C@H]2CN(c3ncccn3)C[C@H]21.O=C(O)C(F)(F)F.O=C(O)C(F)(F)F	6.701%
NC(=O)C1CCCN1c1cc(N2CCc3ccccc3C2)ncn1 (stereo unspecified)	-10.01%
CN(C)C(=O)c1cncnc1-c1ccc(CNC(=O)C2CC2)cc1	73.6%
CN(Cc1ccccn1)C(=O)[C@H]1CO[C@H]2CCN(CC3CC3)C[C@H]2C1.O=C(O)C(F)(F)F.O=C(O)C(F)(F)F	99.36%
CCc1nc(C2CCCN(c3ncc(Br)cn3)C2)no1 (stereo unspecified)	-4.032%
COc1cc(CC2CC(C(N)=O)=NO2)cc2c1OCO2 (stereo unspecified)	107.2%
Cn1c2c(c(=O)n1C)CN(C(=O)c1ccsc1)CCC2	-11.42%
COC1CCCN(c2nc(C)nc3c2CCN(Cc2ccco2)CC3)C1 (stereo unspecified)	-0.6049%
CN1CCC(C2CCN(Cc3cccc(-n4cccn4)c3)CC2)C1 (stereo unspecified)	-5.048%
CCc1nc(NCC(=O)N2CCOCC2)c2c(n1)c(C)nn2CC	7.048%
N[C@H]1CC[C@@H](Nc2nccc(CCC(F)(F)F)n2)CC1	2.361%
O=C(c1ccccc1Cl)N1CC[C@H](O)[C@@H](N2CCOCC2)CC1	95.8%
Cc1ccc(CNC(=O)NC2CCCN(c3ncccn3)C2)n1C (stereo unspecified)	7.079%
Cc1cc2cc(CNC3CCN(CC4CCOC4)CC3)oc2cc1C (stereo unspecified)	-8.178%
CC(C)C1CN(Cc2c[nH]cn2)CCCN1CC1CC1 (stereo unspecified)	17.94%
CCOCc1nnc2n1CCN(Cc1c(C)noc1C)CC2.O=C(O)C(F)(F)F	-27.85%
O=C(c1nn(-c2ccccc2F)cc1O)N1CCCC1	-1.057%
Cc1cncc(C(=O)NCC2COCc3c(C)nnn3C2)c1 (stereo unspecified)	-1.908%
O=c1[nH]c2nc(NCC3CCCO3)ncc2c(=O)n1-c1ccc(F)cc1 (stereo unspecified)	-3.035%

Compound	Percent Effect
COCC(=O)NCCC(=O)N1CCN(S(=O)(=O)c2cccc(Br)c2)CC1	2.832%
O=C(NCc1ccccc1)N1CCn2c(Cn3cccn3)cnc2C1	-1.854%
O=C(c1ccn(-c2cccc(F)c2)n1)N1CCCC(n2cccn2)C1 (stereo unspecified)	0.279%
O=C(N[C@@H]1CCN(c2ncc(Cl)cc2Cl)C[C@H]1O)c1cnccn1	-4.452%
O=C(Nc1ccc(CC(=O)N2CCSCC2)cc1)NC1CC1	1.128%
CC(C)N1CCC(Cc2cc(-c3cccc(C(=O)O)c3)ncn2)CC1	121.9%
NC(=O)N1CC[C@H]2CO[C@H](CNC(=O)c3ccnnc3)[C@H]2C1	-2.645%
CCc1noc(C(C)N2CCC(C(=O)Nc3cnn(CC)c3)CC2)n1 (stereo unspecified)	11.99%
Fc1ccc(F)c(CN2CCC(c3cnccn3)CC2)c1	76.33%
CCC[C@H]1CN(CCOC)C[C@@H]1NC(=O)Cn1cc(C)cn1	-1.609%
COc1ccnc(CN2CCCC(CCc3ccc(F)cc3)C2)c1OC (stereo unspecified)	-12.62%
O=C(c1ccc2c(c1)COC2)N1CCC(Nc2cccnn2)CC1	2.056%
COc1cc2c(cc1CNCc1cccnc1-n1cccn1)OC(C)C2.Cl (stereo unspecified)	12.76%
COc1ccc(CC(=O)NCCn2nc3ccccn3c2=O)cc1	7.031%
Fc1ccccc1CN1CCCC2(CCN(c3ncccn3)CC2)C1.O=C(O)C(F)(F)F	3.614%
Cc1nc(CN2CCCC2Cn2ccnc2C(C)C)nc2ccccc12 (stereo unspecified)	0.1374%
CCCS(=O)(=O)NC(C)C(=O)NCc1ccc(N2CCCC2)nc1 (stereo unspecified)	3.443%
COc1ncc(-c2nccn2-c2ccccc2CN2CCOCC2)cn1	4.794%
COCCn1c(=O)n(Cc2ccc(Cl)s2)c2cc(C(=O)O)ccc21	5.462%
NC(=O)C1CCN(CC(=O)N2CCCC2c2ccsc2)CC1 (stereo unspecified)	-14.97%
CC(=O)N1CCN([C@@H]2CC[C@@H](NC(=O)c3cc(C)cs3)[C@H]2O)CC1	116.4%
O=C(O)C(F)(F)F.O=C(O)C(F)(F)F.O=C(O)CN1CCC(F)(F)C2(CCN(c3ccccc3)C2)C1 (stereo unspecified)	-5.23%
Cl.Cl.O=C(NCc1cncc2c1CCN(Cc1ccccc1)C2)C1CC1	12.37%
Cc1nc(C2CCCNC2)cc(N(C)CCc2ccccc2)n1 (stereo unspecified)	1.735%
CS(=O)(=O)c1ccc(CNC(=O)N2CCC(c3ccccc3)CC2)cc1	-1.969%
Cc1ccnc(NC(=O)c2[nH]nc(C(C)C)c2Br)c1	97.23%

Compound	Percent Effect
CN1CCCN(c2nccc(-c3cc(C(=O)O)ccn3)n2)CC1	-0.2127%
Cc1ccc(C(=O)Nc2ccc3c(c2)N(C)CCN(C)C3)c(=O)[nH]1	112.4%
Cn1nnc2c1CCN(Cc1ccccn1)C2COCc1ccccc1.O=C(O)C(F)(F)F.O=C(O)C(F)(F)F (stereo unspecified)	-46.38%
Cc1ccc(CNC(=O)Nc2nnc(C(C)C)s2)n1C	-5.821%
CCc1nccn1CC(=O)N1C[C@H]2CC[C@@H]1CN(S(=O)(=O)N(C)C)C2	-7.287%
OC1CCN(c2ccc(CNc3nc4ccccc4s3)cc2F)CC1	-3.16%
c1cnn(CC2CN(c3ncnc4sccc34)CCO2)c1 (stereo unspecified)	-13.3%
CC1c2ncc(CNC(=O)C3CC3)n2CCN1Cc1ccccn1.O=C(O)C(F)(F)F.O=C(O)C(F)(F)F (stereo unspecified)	93.52%
O=C(Cc1ccccn1)N1CCc2nc(-c3cnccn3)nc(O)c2C1	-13.11%
CNC(=O)Cc1noc(-c2cc3c(s2)CCC(C)C3)n1 (stereo unspecified)	-12.44%
Cc1ccc(CS(=O)(=O)CC(=O)NCCCOC(C)C)cc1	104.7%
CCOc1ccccc1-n1c(C2CCC2)n[nH]c1=O	114.1%
Cc1cc(C)c2c(N(C)CC3CCOC3)ncnc2n1 (stereo unspecified)	14.02%
O=C(C1CCOCC1)N1CC[C@@](O)(c2ccccc2)[C@H]2CCCC[C@@H]21	1.669%
O=c1ccc(-c2ccccc2F)nn1CCN1CCCS1(=O)=O	-2.823%
Cc1nnc(SCCCNC(=O)Cc2ccc3c(c2)OCO3)s1	-3.831%
CCc1nc(C2CCCN(C(=O)c3ccc4[nH]cnc4c3)C2)no1 (stereo unspecified)	87.55%
CC(C)c1cc(C(=O)N2C[C@H]3CC[C@@H]2CN(Cc2cscn2)C3)no1	-2.131%
CCc1nc(C)c(CN2CCOC(Cc3cccc4ccccc34)C2)[nH]1 (stereo unspecified)	10.02%
CC(C)CN(C(=O)Nc1cccc(C(=O)N(C)C)c1)C1CC1	4.006%
Cn1cc(CN2C[C@@H]3COC[C@]3(C(=O)NCc3cccs3)C2)cn1	98.41%
COc1ccc(NC(=O)C2OC(c3cccs3)=NN2C(C)=O)cc1 (stereo unspecified)	116.4%
Cn1cc(C(=O)N2CCCN(c3cccnn3)CC2)c2ccccc21	-6.467%
CN1CCN(C[C@@H]2OC[C@H]3CN(Cc4ccsc4)CC[C@H]32)CC1.O=C(O)C(F)(F)F.O=C(O)C(F)(F)F.O=C(O)C(F)(F)F	-2.359%
